Compounds without any hit were thinned out: in the full panel of roughly 83,000, 20% have a hit.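 96-well plates, one dose, 48 hours. Percent growth reported; active if below 10.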 A number with no mark means an inactive call. Calls of active or inactive are those of the source.
Each compound was assayed on LOX IMVI melanoma (assay: NCI-60 one-dose screen, 48 h (100 = growth as untreated, 0 = no growth, -100 = all killed)). Details: 10 µM unless noted.

Row | SMILES | growth
1 | COc1cc(C2CC(=O)Nc3c2cc(Br)c2ccccc32)cc(Br)c1OC (stereo unspecified) | 28.3%
2 | CCOC(=O)c1ccccc1OC(=O)NNc1ccccc1 | 73.5%
3 | C=CC1=C(C(=O)O)N2C(=O)[C@@H](NC(=O)/C(=N\O)c3csc(N)n3)[C@H]2SC1 (stereo in doubt) | 88.1%
4 | N=c1ccn2c(n1)O[C@@H]1[C@@H](O)[C@H](CO)O[C@@H]12 | 67.9%
5 | CCCc1cc(=O)n2c(C(=O)Nc3ccccc3OC)c(C(=O)Nc3ccc(F)cc3)sc2n1 | 44.5% [30 µM]
6 | COc1ccc(-c2cn(-c3ccccc3)c(-c3ccccc3)n2)cc1OC | 14.5%
7 | CC(c1cc(Cl)ccc1O)c1cc(Cl)ccc1O | 30.1%
8 | COc1c(O)cc2oc3cc(O)c(CC=C(C)C)c(O)c3c(=O)c2c1C/C=C(\C)CCC=C(C)C | -85.8% (active)
9 | CC[C@@H]1OC(=O)[C@H](C)[C@@H](O[C@H]2C[C@@](C)(OC)[C@@H](O)[C@H](C)O2)[C@H](C)[C@@H](O[C@@H]2O[C@H](C)C[C@H](N(C)C)[C@H]2O)[C@](C)(O)C[C@@H](C)[C@@H]2N[C@@H](COCCOC)O[C@H]([C@H]2C)[C@]1(C)O | 94.8%
10 | O=C1Cc2cc(CCn3cncn3)c(Cl)cc2N1 | 81%
11 | COc1cccc(/C=C2\COc3ccc(O)c(O)c3C2=O)c1OC | -72.6% (active)
12 | CCC1=C(c2ccc(OC)cc2)C(C)Oc2cc(OC(C)=O)ccc21 (stereo unspecified) | 90.6%
13 | Cc1ccc(C=C2C(Cl)=C(Cl)C(Cl)=C2Cl)cc1 | -88.7% (active)
14 | CCCCCCC/C(=N\N=C(N)N)c1ccc(O)cc1 | 31.4%
15 | C=CCCCCCCCCC(=O)[O][Sn]([CH2]CCC)([CH2]CCC)[CH2]CCC | -90.9% (active)
16 | CCOc1cccc(C2CC(=O)Nc3cc4c(cc32)OCO4)c1 (stereo unspecified) | 93.8%

Row | SMILES | growth
17 | Cc1nc2cc(NC(=O)CN3CCN(CCN4C(=O)c5cccc6cccc(c56)C4=O)CC3)ccc2s1 | 39.9%
18 | OCCOc1c(Cl)cc(Cl)cc1Cl | 100%
19 | Nc1c2ccccc2nc2ccccc12 (tested in a mixture with another compound) | 4.92% (active)
20 | Nc1cc(Cl)c(S(N)(=O)=O)cc1S(N)(=O)=O | 101%
21 | CCCCCCCC/C=C\CCCCCCCCOc1ccccc1CC(=O)NCC[N+]1(C)CCCC1 | 72%
22 | O=C(Nc1nc2ccccc2s1)c1cc(-c2ccc(F)cc2)n2nc(-c3ccccc3)cc2n1 | 45.6%
23 | CCCCn1c(Cc2ccc(Cl)cc2)nc2cc(OC)c(OC)cc2c1=O | 79.9%
24 | C=C1c2c(C)nn(-c3ccc(C#CCOC4OC(CO)C(O)C(O)C4O)cc3)c2N(C)C23C[C@H]1C1(C)c4c(C)nn(-c5ccc(C#CCOC6OC(CO)C(O)C(O)C6O)cc5)c4N(C)C(C)(C[C@H]12)C3 (stereo partly specified) | -42.4% (active)
25 | O=C1OC(c2ccc(-c3ccccc3)cc2)=C/C1=C/c1cccs1 | 99.4%
26 | CO[C@H]1CC(O[C@@H]2/C(C)=C/C[C@@H]3C[C@@H](C[C@]4(CC[C@H](C)[C@@H](C5CCCCC5)O4)O3)OC(=O)[C@@H]3C=C(C)/C(=N/O)[C@H]4OC/C(=C\C=C\[C@@H]2C)[C@]43O)O[C@@H](C)C1O (stereo partly specified) | -92.9% (active)
27 | COC1CC2CCC(C)C(O)(O2)C(=O)C(=O)N2CCCCC2C(=O)OC(C(C)CC2CCC(O)C(OC)C2)CC(=O)C(C)C=C(C)C(O)C(OC)C(=O)C(C)CC(C)/C=C/C=C/C=C1C (stereo unspecified) | 39%
28 | Cc1cc(N2CCOCC2)nc(N2CCOCC2)n1 | 104%
29 | CN(C)c1ccc2[nH]c3c(C(N)=O)cc(=O)c(=O)c=3oc2c1 | 8.85% (active)
30 | CCC[C@H](N[C@@H](C)C(=O)N1[C@H](C(=O)O)C[C@@H]2CCCC[C@@H]21)C(=O)OCC | 89.8%
31 | O=C(/C(=C/c1cccc([N+](=O)[O-])c1)c1ccccc1)c1ccccc1 | 10.7%

From PubChem BioAssay (NCI)
